# Experimental data as given in PubChem BioAssay (Tox21).
# Results filed as inconclusive are left out. Unmarked numbers belong to inactive results. The call rests on the fitted dose curve; in most records, active means well fitted activation curve with a large enough effect in the signal ratio in the repeat runs (not every such curve was filed as active); inconclusive means weak or mixed curves, or effect the other way; inactive means flat fitted curve, though single readings scatter; the % refers to the signal ratio.
# Molecular target: Estrogen receptor beta (Homo sapiens) (UniProt Q92731)
# Sequence (Q92731 whole entry, looked up): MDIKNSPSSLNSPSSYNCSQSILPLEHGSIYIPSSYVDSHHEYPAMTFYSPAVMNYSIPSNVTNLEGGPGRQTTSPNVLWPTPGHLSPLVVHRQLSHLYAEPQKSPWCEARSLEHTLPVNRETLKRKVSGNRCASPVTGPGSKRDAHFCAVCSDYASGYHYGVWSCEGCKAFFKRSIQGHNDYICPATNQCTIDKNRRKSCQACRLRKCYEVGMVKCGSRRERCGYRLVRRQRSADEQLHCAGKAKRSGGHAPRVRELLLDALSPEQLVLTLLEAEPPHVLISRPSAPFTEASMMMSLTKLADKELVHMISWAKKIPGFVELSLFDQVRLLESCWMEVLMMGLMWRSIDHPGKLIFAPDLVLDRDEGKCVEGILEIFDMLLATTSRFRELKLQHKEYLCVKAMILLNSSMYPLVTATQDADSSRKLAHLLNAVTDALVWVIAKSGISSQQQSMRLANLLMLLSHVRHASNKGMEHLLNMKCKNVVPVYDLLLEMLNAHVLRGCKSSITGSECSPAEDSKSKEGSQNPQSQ
# Assay: qHTS assay to identify small molecule agonists of the estrogen receptor beta (ER-beta) signaling pathway (AID 1259377)
# Conditions: ER-beta-UAS-bla HEK293T, beta-lactamase FRET ratio, 16 h; series mostly up to 92.4 µM; activation: at the top concentration
# Description: U.S. Tox21 Program National Center for Advancing Translational Sciences [NCATS] NIH Chemical Genomics Center [NCGC] U.S. Environmental Protection Agency [EPA] National Institutes of Environmental Health Sciences [NIEHS] National Toxicology Program [NTP] U.S. Food and Drug Administration [FDA] Tox21 Assay Overview: Estrogen receptor (ER), a nuclear hormone receptor, plays an important role in development, metabolic homeostasis and reproduction. Two subtypes of ER, ER-alpha and ER-beta, have similar expression patterns with some uniqueness in both types. Endocrine disrupting chemicals (EDCs) and their interactions with steroid hormone receptors like ER causes disruption of normal endocrine function. To identify the compounds that activate ER signaling, an ER beta-UAS-bla GripTite cell line (Life technologies, Madison, WI, USA) containing a beta-lactamase reporter gene under the control of an Upstream Activator Sequence (UAS) was used to screen Tox21 10K compound library.
# Tox21 Assay Protocol Summary: ER-beta-UAS-bla HEK293T cells were dispensed at 2,000 cells/5 uL of assay medium containing 2% charcoal stripped FBS per well into black wall/clear-bottom 1536-well plates using a Multidrop Combi (ThermoFisher Scientific, Waltham, MA) dispenser. After the assay plates were incubated at a 37C and 5% CO2 for 6 hr, 23 nL of compounds dissolved in DMSO, positive controls or DMSO only was transferred to the assay plate by a Pintool station (Kalypsys, San Diego, CA). The plates were incubated at 37C and 5% CO2 for 16 hr. Then 1 uL of LiveBLAzerTM B/G FRET substrate was added using a BioRAPTR FRD (Flying Reagent Dispenser, Aurora Discovery, San Diego, CA). After the plates were incubated at room temperature for 2 hours, fluorescence intensity was measured by an Envision plate reader (PerkinElmer, Shelton, CT).
# On the % scale 0 is the no-effect control and ±100 the full control effect.
row,Structure (SMILES),activation
1,ClCC(Cl)(Cl)Cl,14.3%
2,CCC(=O)c1ccccc1,0.964%
3,CCOC(=O)/C=C(C)/C=C/C[C@@H](C)CCCC(C)C,-5.15%
4,CC(Cl)(Cl)[N+](=O)[O-],10.8%
5,CC(N)=S,1.27%
6,COC(=O)C(c1ccccc1)C1CCCCN1 (stereo not given),-0.11%
7,COC(C)(C)C,0.0184%
8,CNCC(=O)c1ccc(O)c(O)c1,5.19% [at 42.5 µM]
9,O=C(Nc1ccccc1)c1ccccc1I,-0.391%
10,CN1CCC(O)(c2ccc(F)cc2)C(C(=O)c2ccc(F)cc2)C1 (stereo not given),7.59% [at 42.5 µM]
11,CN(N=O)C(N)=O,2.97%
12,COP(=S)(OC)Oc1c(Cl)cc(C)cc1Cl,3.18%
13,N#CC(O)c1ccccc1 (stereo not given),4.91%
14,Clc1ccccc1N1CCNCC1,0.785% [at 42.5 µM]
15,Cc1ncc2n1-c1ccc(Cl)cc1C(c1ccccc1F)=NC2,1.44% [at 42.5 µM]
16,OCCSCSCCO,-2.22%
17,CCc1cc2c(s1)-n1c(C)nnc1CN=C2c1ccccc1Cl,2.14% [at 42.5 µM]
18,CN1CCC(N(Cc2ccccc2)c2ccccc2)CC1,-0.609% [at 42.5 µM]
19,C[N+](C)=CCl,-0.422%
20,CCOP(=S)(OCC)Oc1cc(-c2ccccc2)on1,-0.889%

row,Structure (SMILES),activation
1,Nc1n[nH]c(N)n1,0.77%
2,BrCCCCCCBr,-0.796%
3,CNC(=O)O/N=C(\C)SC,-1.56%
4,CN1C[C@@H](NS(=O)(=O)N(C)C)C[C@@H]2c3cccc4c3c(cn4C)C[C@H]21,5.35% [at 42.5 µM]
5,Nc1cnn(-c2ccccc2)c(=O)c1Cl,7.48%
6,CC(C)CC(N(C)C)C1(c2ccc(Cl)cc2)CCC1 (stereo not given),4.72% [at 42.5 µM]
7,CC1CN1P(=O)(N1CC1C)N1CC1C (stereo not given),-0.767%
8,O=C(Cc1ccccc1)OCc1ccccc1,-0.811%
9,COc1ncc(F)c2nc(S(=O)(=O)Nc3c(F)cccc3F)nn12,-0.591% [at 42.5 µM]
10,C#CCN1C(=O)COc2cc(F)c(N3C(=O)C4=C(CCCC4)C3=O)cc21,-3.12%
11,C[C@]12CC[C@H]3[C@@H](CC=C4C[C@@H](O)CC[C@@]43C)[C@@H]1CC[C@@H]2O,-0.899% [at 42.5 µM]
12,O=NN1CCCCC1,0.131%
13,CCCCOC(=O)[C@@H](C)Oc1ccc(Oc2ccc(C#N)cc2F)cc1,-0.0768%
14,c1cc2c(c(N3CCNCC3)c1)OCCO2,0.234% [at 42.5 µM]
15,CCCCc1c(C)nc(NCC)[nH]c1=O,7.75%
16,OCCBr,-2.55%
17,CN1C(=S)CN=C(c2ccccc2)c2cc(Cl)ccc21,0.983% [at 42.5 µM]
18,CNC(=O)Oc1c(C(C)(C)C)cc(C)cc1C(C)(C)C,-0.652%
19,CC(C)(C)C(=O)C(Oc1ccc(Cl)cc1)n1cncn1 (stereo not given),0.0489%
20,CCOC(=O)CP(=O)(OCC)OCC,11.5%
